# Source: PubChem (National Center for Advancing Translational Sciences (NCATS))
# In the library only some 1.9% were active in any assay of this set; here they are far more common.
# ClpP mod – qHTS Assay for Activators of ClpP; purified B. subtilis ClpP, FRET peptide cleavage, 20 min; Potency, µM (highest dose often 57.5 µM), inactives show at the top dose activity change, negative = active; 1.9% of 340,000 active; AID 651965, 2013; active = well fitted falling curve with a large enough effect; inconclusive = small, poorly fitted or top-dose-only effect; inactive = no such curve, though single readings can be large or run the other way; note: potency is the fitted concentration of half-maximal effect; the source files actives as falling curves though it sought activators and does not explain the sign; nearly all actives have a fitted effect of over 65% in size
#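 FRET quenching reversal measured ClpP activation: 10 microg/mL B. subtilis ClpP at pH 8 with the FRET-FV decapeptide, read at 430 nm after 320 nm excitation. The 20-min minus 0-min signal was scaled between DMSO/no-enzyme wells and ADEP (5.8 microM final).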
# Menin-MLL TR inh – menin-MLL binding inhibition, Texas Red mutant peptide; O00255; 0.23% of 270,000 active; AID 1768; Potency, µM (series often up to 61.6 µM), inactives show at the highest dose FP activity change, negative = inhibition, hits mostly inhibitors; Menin + Texas Red MLL mutant peptide, fluorescence polarization; active = well fitted inhibition curve with a large enough effect in the polarisation, with a control signal flat, not every such curve was filed as active; inconclusive = small, poorly fitted or top-dose-only effect, or effect the other way, or a change in a side signal; inactive = no such curve, though single readings can be large or run the other way; the % refers to the polarisation; note: potency is the fitted concentration of half-maximal effect; % of control where 0% means no effect
# PINK1 expr mod – modulators of PINK1 expression. 0.2% of 410,000 active. PINK1 immunofluorescence, high-content cytometry, 24 h. Potency, µM (doses to about 76.6 µM), without a hit: top-dose activation (PINK1 increase), actives largely listed as activators; active = well fitted activation curve with a large enough effect; inconclusive = small, poorly fitted or top-dose-only effect; cell line not stated here; note: potency is the fitted concentration of half-maximal effect; % of control where 0% means no effect; nearly all actives have a fitted effect of over 65% in size
#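 PINK1 protein level read as immunofluorescence by microplate cytometer in a fixed, stained stable cell line after 24 h exposure to five compound concentrations, with CCCP as control.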
# Menin MLL FP FL – inhibitors of human menin-MLL interaction, wild-type MLL peptide | 290,000 tested, under 10 active | AID 1766 | FP activity change, % at 61.4 µM | Fluorescence polarization, fluorescein-MLL peptide displacement from menin; active = well fitted curve in the direction sought with a large enough effect in the polarisation, not every such curve was filed as active; inconclusive = small, poorly fitted or top-dose-only effect, or effect the other way, or a change in a side signal; inactive = no such curve, though single readings can be large or run the other way; the % refers to the polarisation; note: % of control where 0% means no effect
# CXXC DNA block – MLL CXXC-DNA interaction inhibition; Q03164; MLL-CXXC / FITC-HOXA9 DNA fluorescence polarization; Potency, µM (series often up to 115 µM), inactives show at the top dose activity change, negative = inhibition, actives largely listed as inhibitors; 0.037% of 290,000 active; active = well fitted inhibition curve with a large enough effect in the polarisation, with a control signal flat, not every such curve was filed as active; inconclusive = small, poorly fitted or top-dose-only effect, or effect the other way, or a change in a side signal; inactive = no such curve, though single readings can be large or run the other way; the % refers to the polarisation; note: potency is the fitted concentration of half-maximal effect
#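 Purified MLL-CXXC (added from a 7 uM solution) was preincubated 5 min at ambient with pinned compounds in 50 mM Tris-HCl pH 7.5, 50 mM NaCl, 1 mM DTT, 0.05% BSA. Fluorescein-labeled HOX-A9 DNA (50 nM solution) followed, 30 min, then polarization read.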
# Epigenetic derep – epigenetic control regulation, reporter derepression; murine LDR cells, GFP reporter derepression, 30 h; Potency, µM (highest dose often 53.9 µM), for inactives: at the top dose GFP activation, most hits filed as activators; 0.2% of 280,000 active; active = well fitted activation curve with a large enough effect; inconclusive = small, poorly fitted or top-dose-only effect; note: potency is the fitted concentration of half-maximal effect; % of control where 0% means no effect; nearly all actives have a fitted effect of over 60% in size
#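 In this reporter-derepression format, murine cells bearing a silenced integrated CMV-GFP locus incubate with test compound (30 h, 37 C), then are washed and imaged; fluorescent objects of 20–120 um count as induced cells.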
# An asterisk follows results filed as active; ? = inconclusive; nt = no result given; [ ] = dose if it differs, or a comment.
SMILES,ClpP mod,Menin-MLL TR inh,PINK1 expr mod,Menin MLL FP FL,CXXC DNA block,Epigenetic derep
COc1ccc(NC(=O)CN(C)C(=O)c2sc3cc(Cl)ccc3c2Cl)cc1,28.2µM*,nt,8.8%,nt,nt,nt
CCCCCCSc1cccc(-c2nc3ccc(C)cn3c2NCc2ccccc2)c1,4.5%,nt,25.1µM*,nt,nt,nt
CCOC(=O)COc1c(OC)cc(Cl)cc1C1Nc2ccccc2C(=O)N1c1ccc(F)cc1 (stereo unspecified),31.6µM*,2.9%,7.2%[38.3 µM],3.6,-3.4%,0.0%
COc1cccc(NCc2nnc(SC(C(=O)N(C)C)c3ccccc3)n2C2CCCCC2)c1 (stereo unspecified),-0.4%,nt,-0.5%,nt,nt,nt
COC(=O)c1c(OCc2ccccc2)cc(=O)n2c1CCN(Cc1cccc(C)n1)CC2,nt,nt,1.7%,nt,nt,nt
Cn1c(N/N=C/c2cc3ccccc3nc2Cl)nc2ccccc21,1.7%,2.1%,35.5µM*,?,?,?
CC1CC(C)CN(c2oc(-c3ccccc3Cl)nc2C#N)C1 (stereo unspecified),11.2µM*,2.7%,12.0%[38.3 µM],-0.2,1.2%,-1.1%
FC(F)(F)c1cc(-c2ccccc2)nc(-n2cc(Cl)cn2)n1,-1.1%,-17.5%,0.9%,0.3,18.5%,0.0%
N#Cc1nc(-c2cccs2)oc1N1CCN(c2ccccc2)CC1,28.2µM*,5.8%,12.0%[38.3 µM],-2.8,1.3%,0.0%
COc1ccc2[nH]cc(C(=O)CN3CCN(C/C=C/c4ccccc4)CC3)c2c1,nt,2.2%,nt,2.7,0.4%,10µM*
CCC1CCCN1Cn1cnc2c([nH]c3ccc(C)cc32)c1=O (stereo unspecified),28.2µM*,-2.2%,-2.4%,2.1,-3.2%,-2.1%
Cc1cc(C)nc(-n2nc(C)c(Oc3ccccc3O)c2C)n1,28.2µM*,-3.6%,2.8%,4.3,-1.4%,2.6%
COc1cccc(-c2cc(C(F)(F)F)nc(N3CCC(C)CC3)n2)c1,25.1µM*,-10.7%,9.1%,-0.6,1.9%,-1.1%
Cc1ccccc1NC(=O)NCC1CCCO1 (stereo unspecified),28.2µM*,-5.3%,-1.1%,3.0,-4.7%,-0.7%
COC(=O)c1cc(CNC(=O)c2cccc(C)c2)cc(NC(=O)c2ccncc2)c1,nt,nt,0.4%,nt,nt,nt
N#Cc1nc(-c2ccc(OCc3ccccc3)cc2)oc1NCc1ccco1,10µM*,?,9.0%,3.2,-4.3%,4.8%
C=C(C)COc1ccc2c(CC)cc(=O)oc2c1,4.1%,?,0.6%,-0.4,19.2%,-0.9%[10.1 µM]
Cn1c(N2CCOCC2)nc(-c2ccccc2)c1-c1ccccc1,11.2µM*,-10.5%,1.7%[38.3 µM],2.5,-0.5%,-3.0%
Cc1ccc2cccc(SCC(=O)NCC#N)c2n1,28.2µM*,3.1%,0.4%,2.6,-1.8%,3.0%
COCC1CCCN(Cc2ccc3c(c2)CN(C(=O)c2cnn(C(C)C)c2)CCO3)C1 (stereo unspecified),nt,nt,-0.2%,nt,nt,nt
C=CCNc1ncnc2c1[nH]c1ccc(Cl)cc12,28.2µM*,11.5%,8.1%,-4.1,-4.9%,-3.1%
CN(C)CCSc1nc(-c2ccccc2)nc2c1CCCC2,15.8µM*,nt,1.6%,4.0,-2.3%,3.2%
Oc1cc(-c2nc3ccccc3s2)cc2c1OCCN(Cc1cn[nH]c1-c1ccc(Cl)cc1)C2,nt,nt,0.5%,nt,nt,nt
CCc1nn(CC(=O)N2CCN(c3cccc(C)c3)C(C)C2)c(=O)c2cc3sccc3n12 (stereo unspecified),-1.9%,nt,1.2%,nt,nt,0.0%
CCCCc1nc2c(c3c1C[C@H](C)OC3)CN(C(=O)c1cc(I)ccc1F)CC2,nt,-14.5%[11.7 µM],nt,-1.7[11.7 µM],nt,nt
CC(=O)N(c1ccc2ccccc2c1)C1SC(=O)N(c2cccc(C)c2)C1=O (stereo unspecified),2.9%,nt,-0.2%,nt,nt,nt
Cn1ccc2c(-c3ccc4c(c3)OCCO4)cc3c(c21)C1CCC3O1 (stereo unspecified),4.4%,nt,0.5%,nt,nt,nt
COc1cc(/C=N/NC(=O)c2ccncc2)cc2c1OCO2,0.4%,?,0.6%,-2.6,-1.0%,nt
